Reference: PubChem BioAssay (Tox21)
Results filed as inconclusive are left out. Active and inactive are the calls of the source. Unless noted, calls follow the shape of the dose curve; as a rule, active = well fitted curve in the direction sought with a large enough effect in the repeat runs; inconclusive = weak or mixed curves; inactive = no such curve, though single readings can be large; an effect the other way counts as inactive or inconclusive.

Columns and labels:
[1] = qHTS assay to identify small molecule antagonists of the estrogen receptor alpha (ER-alpha) signaling pathway using the BG1 cell line in the presence of 0.1 nM 17-beta-estradiol - cell viability counter screen (AID 1259241); also: nearly all actives have a fitted effect of over 40% in size; also: potency is read from the fitted curve at half-maximal effect
Outline: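 Cytotoxicity counter-screen: live-cell protease activity measured by fluorescence (30 min reagent step) in the same wells. Cells were VM7Luc4E2 with endogenous ER-alpha and ERE-driven luciferase, treated 22 hr at 37C alongside 0.1 nM 17beta-estradiol final.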

[2] = qHTS assay to identify small molecule antagonists of the androgen receptor (AR) signaling pathway using the MDA cell line in the presence of 0.5 nM R1881 - cell viability counter screen (AID 1259242); also: nearly all actives have a fitted effect of over 45% in size; also: potency is read from the fitted curve at half-maximal effect
Outline: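 Counter screen for cytotoxicity run in the same wells as the AR antagonist reporter screen: MDA-kb2 cells were treated 16 hr with test compounds and 0.5 nM R1881, then live-cell protease activity was measured by fluorescence.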

[3] = target: Estrogen receptor (Homo sapiens) (UniProt P03372); assay: qHTS assay to identify small molecule antagonists of the estrogen receptor alpha (ER-alpha) signaling pathway using the BG1 cell line in the presence of 0.1 nM 17-beta-estradiol (AID 1259244); also: nearly all actives have a fitted effect of over 50% in size; also: potency is read from the fitted curve at half-maximal effect
Outline: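 Cells: VM7Luc4E2, endogenous ER-alpha, 4x ERE-luc stable. Pre-culture 5 d, phenol red-free, charcoal-stripped FBS. Plated 24 h, compound + E2 0.1 nM final, 22 h 37C/5% CO2. Readout ONE-Glo luminescence.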

[4] = qHTS assay to identify small molecule phospholipidosis (PLD) inducers (AID 1259344; active = well fitted curve in the direction sought with a large enough effect; an effect the other way counts as inactive or inconclusive)
Outline: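 Quantitative HTS in HepG2: compound plus LipidTOX Red dye for 24 h, paraformaldehyde fixation with Hoechst 33342, widefield high-content imaging; amiodarone as positive and DMSO as negative control.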

[5] = qHTS assay to identify small molecule HDAC inhibitors (AID 1259364); also: top concentration of the series differs between compounds; nearly all actives have a fitted effect of over 45% in size
Outline: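 Luminescence from a cell-permeant luminogenic class I/II HDAC substrate reports endogenous deacetylase activity in intact HCT-116 cells treated with compounds for 2 h.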

[6] = qHTS assay to identify small molecule HDAC inhibitors - cell viability counter screen (AID 1259365); also: series mostly up to about 92 µM; nearly all actives have a fitted effect of over 50% in size
Outline: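 CellTiter-Glo luminescence (30 min, room temperature) reported viability after a 2 h compound exposure at 37 C. Cells: wild-type HCT-116, 1,500 per well, seeded the night before.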

[7] = qHTS assay to identify small molecule agonists of the sonic hedgehog signaling (Shh) pathway - cell viability counter screen (AID 1259366); also: nearly all actives have a fitted effect of over 50% in size; also: potency is read from the fitted curve at half-maximal effect
Outline: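 Cytotoxicity counter screen: CellTiter-Fluor reagent added after 23 h compound exposure, then 1 h at 37C and fluorescence read. Cells were 3T3 Gli1-Luc, seeded 2,000 per well and dosed 4 h post-plating.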

[8] = qHTS assay to identify small molecule antagonists of the sonic hedgehog signaling (Shh) pathway - cell viability counter screen (AID 1259367); also: nearly all actives have a fitted effect of over 55% in size
Outline: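 Seed 3T3 Gli1-Luc cells at 2,000 per well; incubate 4 hr; add compound in DMSO, then conditioned medium; incubate at 37C with 5% CO2; add CellTiter-Fluor after 23 hr; read fluorescence 1 hr later.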

[9] = qHTS assay to identify small molecule agonists of the sonic hedgehog signaling (Shh) pathway (AID 1259368; calls by dose curve;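 also: NIH/3T3-derived 3T3Gli1-Luc cells carrying a stable Gli1-driven firefly luciferase reporter; series mostly up to about 92 µM; nearly all actives have a fitted effect of over 15% in size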)
Outline: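 3T3Gli1-Luc (NIH/3T3 clone, stable Gli1-Luc); 4 hr pre-incubation, then cpd in DMSO 24 hr, 37 C/5% CO2; luciferase reagent 30 min RT; luminescence.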

[10] = qHTS assay to identify small molecule antagonists of the sonic hedgehog signaling (Shh) pathway (AID 1259369; calls by dose curve; also: nearly all actives have a fitted effect of over 45% in size; also: potency is read from the fitted curve at half-maximal effect)
Outline: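 3T3Gli1-Luc, conditioned-medium-stimulated, 24hr cpd, 37C/5% CO2; Gli1-driven firefly Luc luminescence after 30min RT with luciferase reagent. Cells plated 4hr before cpd.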

[11] = qHTS assay to identify small molecule agonists of the androgen receptor (AR) signaling pathway in the presence of an antagonist - cell viability counter screen (AID 1259379); also: nearly all actives have a fitted effect of over 25% in size; also: potency is read from the fitted curve at half-maximal effect
Outline: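 Cells: MDA-kb2 (MMTV-luc, AR and GR elements), 3,000/well, 5 hr settle. Added: nilutamide 3.0uM final, then compounds (15 conc.). Incubation: 16 hr, 37C, no CO2. Read-out: CellTiter-Fluor, 1 hr, fluorescence.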

[12] = qHTS assay to identify small molecule agonists of the estrogen receptor beta (ER-beta) signaling pathway - cell viability counter screen (AID 1259380); also: nearly all actives have a fitted effect of over 30% in size; also: potency is read from the fitted curve at half-maximal effect
Outline: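 HEK293T ER-beta-UAS-bla; 2% CS-FBS; 6 hr pre-plate, 16 hr cpd at 37C/5% CO2; LiveBLAzer read first, then CellTiter-Glo 30 min RT, luminescence.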

[13] = qHTS assay to identify small molecule antagonists of the estrogen receptor beta (ER-beta) signaling pathway - cell viability counter screen (AID 1259382); also: nearly all actives have a fitted effect of over 55% in size; also: potency is read from the fitted curve at half-maximal effect
Outline: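 Cells: ER-beta-UAS-bla HEK293T, 2,000/well, 2% CS-FBS, 6 hr settle. Cpd + E2 (1nM final), 16 hr, 37C/5% CO2. Bla FRET substrate 2 hr RT, then CellTiter-Glo 30 min RT, luminescence.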

[14] = qHTS assay to identify small molecule agonists or antagonists of the thyroid stimulating hormone receptor (TSHR) signaling pathway - wild type cell line counter screen (AID 1259384; calls by dose curve)
Outline: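 Wild-type Hek293 cells, 800/well, 18 h at 37C, then compound with Ro20-1724 for 30 min RT. cAMP by HTRF (cAMP-d2/anti-cAMP cryptate), 1 h RT, fluorescence read. 15 concentrations, triplicates.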

[15] = target: Androgen receptor (Homo sapiens) (UniProt P10275); assay: qHTS assay to identify small molecule agonists of the androgen receptor (AR) signaling pathway in the presence of an antagonist (AID 1259381; calls by dose curve; also: nearly all actives have a fitted effect of over 15% in size)
Outline: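 MDA-kb2 cells, 3,000/well, rested 5hr at 37C/0% CO2 → nilutamide 3.0uM final or buffer → compounds, 15 conc. → 16hr at 37C → ONE-Glo, 30min RT → luminescence.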

[16] = target: Estrogen receptor (Homo sapiens) (UniProt P03372); assay: qHTS assay to identify small molecule agonists of the estrogen receptor alpha (ER-alpha) signaling pathway in the presence of an antagonist (AID 1259383; calls by dose curve; also: top concentration of the series differs between compounds; nearly all actives have a fitted effect of over 15% in size)
Outline: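 VM7Luc4E2, endog. ER-alpha + 4×ERE-luc; charcoal-stripped FBS, phenol red-free, 5 d; 24hr plating; +10.0nM ICI-182,780 (final); cpds 15 conc, 22hr, 37C/5% CO2; ONE-Glo luminescence.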

[17] = target: Thyrotropin receptor (Homo sapiens) (UniProt P16473); assay: qHTS assay to identify small molecule antagonists of the thyroid stimulating hormone receptor (TSHR) signaling pathway (AID 1259385; calls by dose curve; also: nearly all actives have a fitted effect of over 20% in size; also: potency is read from the fitted curve at half-maximal effect)
Outline: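 TSHR-HEK293 cells (800/well) plated 18 h, then compounds with Ro20-1724 and TSH at 1.5 ng/mL final, 30 min at room temperature. cAMP quantified by HTRF (cAMP-d2/anti-cAMP-cryptate, 1 h); 15 concentrations in triplicate.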

[18] = target: Estrogen receptor beta (Homo sapiens) (UniProt Q92731); assay: qHTS assay to identify small molecule agonists of the estrogen receptor beta (ER-beta) signaling pathway (AID 1259377; active = well fitted activation curve with a large enough effect in the signal ratio in the repeat runs, not every such curve was filed as active; the % refers to the signal ratio)
Outline: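 Ratiometric beta-lactamase FRET read-out came after 2 h substrate loading at room temperature. It followed 16 h compound treatment at 37C of GripTite HEK293T cells carrying a UAS-bla reporter, plated in 2% charcoal-stripped FBS medium.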

[19] = target: Estrogen receptor beta (Homo sapiens) (UniProt Q92731); assay: qHTS assay to identify small molecule antagonists of the estrogen receptor beta (ER-beta) signaling pathway (AID 1259378; active = well fitted inhibition curve with a large enough effect in the signal ratio in the repeat runs, not every such curve was filed as active; the % refers to the signal ratio)
Outline: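 ER-beta-UAS-bla HEK293T cells in 2% charcoal-stripped FBS medium treated with compound plus 1nM final 17-beta-estradiol for 16 hr at 37C. Beta-lactamase reporter read by FRET substrate fluorescence after 2 hours at room temperature.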

[20] = target: Androgen receptor (Homo sapiens) (UniProt P10275); assay: qHTS assay to identify small molecule antagonists of the androgen receptor (AR) signaling pathway using the MDA cell line in the presence of 0.5 nM R1881 (AID 1259243); also: nearly all actives have a fitted effect of over 50% in size; also: potency is read from the fitted curve at half-maximal effect
Outline: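 Luciferase luminescence is the read-out: compounds are tested for suppressing 0.5 nM R1881-driven MMTV reporter activity in MDA-kb2 cells after 16 hr at 37C.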

Measured: Potency

Estrogen receptor beta (Homo sapiens), sequence (Q92731 whole entry, looked up): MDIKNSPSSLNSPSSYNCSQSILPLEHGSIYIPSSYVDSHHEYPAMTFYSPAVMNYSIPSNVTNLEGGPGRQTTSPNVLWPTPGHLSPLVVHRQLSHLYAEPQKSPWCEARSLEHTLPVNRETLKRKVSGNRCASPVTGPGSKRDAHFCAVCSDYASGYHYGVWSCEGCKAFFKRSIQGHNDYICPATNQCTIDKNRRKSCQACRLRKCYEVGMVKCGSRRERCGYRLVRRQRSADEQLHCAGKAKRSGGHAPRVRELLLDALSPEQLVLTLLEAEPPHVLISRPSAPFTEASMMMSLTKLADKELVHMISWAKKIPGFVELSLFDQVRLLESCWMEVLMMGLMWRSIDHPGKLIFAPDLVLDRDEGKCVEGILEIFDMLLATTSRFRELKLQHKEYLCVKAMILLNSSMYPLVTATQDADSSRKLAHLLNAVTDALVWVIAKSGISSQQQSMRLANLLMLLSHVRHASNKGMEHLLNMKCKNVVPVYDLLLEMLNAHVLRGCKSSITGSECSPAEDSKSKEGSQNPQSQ
Androgen receptor (Homo sapiens), sequence (P10275 whole entry, looked up): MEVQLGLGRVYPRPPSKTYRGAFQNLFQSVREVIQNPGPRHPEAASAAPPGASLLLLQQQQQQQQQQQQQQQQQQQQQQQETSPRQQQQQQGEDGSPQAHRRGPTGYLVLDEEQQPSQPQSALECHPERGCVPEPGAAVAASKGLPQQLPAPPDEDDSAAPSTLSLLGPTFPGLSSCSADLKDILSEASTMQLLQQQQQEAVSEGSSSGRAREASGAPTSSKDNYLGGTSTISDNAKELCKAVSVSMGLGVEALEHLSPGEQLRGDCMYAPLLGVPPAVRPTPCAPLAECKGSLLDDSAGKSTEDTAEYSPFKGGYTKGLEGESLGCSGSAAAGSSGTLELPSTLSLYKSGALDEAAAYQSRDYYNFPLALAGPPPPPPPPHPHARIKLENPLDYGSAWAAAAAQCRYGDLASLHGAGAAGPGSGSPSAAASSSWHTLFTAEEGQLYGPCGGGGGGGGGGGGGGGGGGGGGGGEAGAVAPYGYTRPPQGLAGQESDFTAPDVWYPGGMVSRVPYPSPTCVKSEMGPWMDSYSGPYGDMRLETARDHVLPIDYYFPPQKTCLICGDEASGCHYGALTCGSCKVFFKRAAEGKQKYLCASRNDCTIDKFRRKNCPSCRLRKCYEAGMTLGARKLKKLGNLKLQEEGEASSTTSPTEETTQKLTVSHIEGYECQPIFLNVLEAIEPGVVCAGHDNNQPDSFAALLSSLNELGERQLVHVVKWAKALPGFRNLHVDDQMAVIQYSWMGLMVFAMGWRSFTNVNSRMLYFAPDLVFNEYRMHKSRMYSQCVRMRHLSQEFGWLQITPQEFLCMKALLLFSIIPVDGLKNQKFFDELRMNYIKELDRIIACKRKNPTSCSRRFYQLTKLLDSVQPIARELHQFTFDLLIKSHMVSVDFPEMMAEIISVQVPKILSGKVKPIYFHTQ
Estrogen receptor (Homo sapiens), sequence (P03372 whole entry, looked up): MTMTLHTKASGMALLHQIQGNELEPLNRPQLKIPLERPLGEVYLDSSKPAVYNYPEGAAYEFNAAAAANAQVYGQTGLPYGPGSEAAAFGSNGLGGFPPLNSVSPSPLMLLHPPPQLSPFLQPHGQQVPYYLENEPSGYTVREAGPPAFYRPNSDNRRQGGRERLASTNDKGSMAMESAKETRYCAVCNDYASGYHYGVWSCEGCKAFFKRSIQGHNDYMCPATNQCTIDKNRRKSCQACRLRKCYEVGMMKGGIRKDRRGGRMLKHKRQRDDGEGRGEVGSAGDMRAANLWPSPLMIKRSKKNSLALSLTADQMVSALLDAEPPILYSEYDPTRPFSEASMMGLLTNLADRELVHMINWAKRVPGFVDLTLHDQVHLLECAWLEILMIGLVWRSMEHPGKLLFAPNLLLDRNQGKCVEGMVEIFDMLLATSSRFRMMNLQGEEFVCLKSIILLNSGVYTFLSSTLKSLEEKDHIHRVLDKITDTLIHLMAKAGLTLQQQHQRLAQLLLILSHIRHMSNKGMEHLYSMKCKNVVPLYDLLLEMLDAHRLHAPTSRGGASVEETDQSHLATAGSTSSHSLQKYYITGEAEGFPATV
Thyrotropin receptor (Homo sapiens), sequence (P16473 whole entry, looked up): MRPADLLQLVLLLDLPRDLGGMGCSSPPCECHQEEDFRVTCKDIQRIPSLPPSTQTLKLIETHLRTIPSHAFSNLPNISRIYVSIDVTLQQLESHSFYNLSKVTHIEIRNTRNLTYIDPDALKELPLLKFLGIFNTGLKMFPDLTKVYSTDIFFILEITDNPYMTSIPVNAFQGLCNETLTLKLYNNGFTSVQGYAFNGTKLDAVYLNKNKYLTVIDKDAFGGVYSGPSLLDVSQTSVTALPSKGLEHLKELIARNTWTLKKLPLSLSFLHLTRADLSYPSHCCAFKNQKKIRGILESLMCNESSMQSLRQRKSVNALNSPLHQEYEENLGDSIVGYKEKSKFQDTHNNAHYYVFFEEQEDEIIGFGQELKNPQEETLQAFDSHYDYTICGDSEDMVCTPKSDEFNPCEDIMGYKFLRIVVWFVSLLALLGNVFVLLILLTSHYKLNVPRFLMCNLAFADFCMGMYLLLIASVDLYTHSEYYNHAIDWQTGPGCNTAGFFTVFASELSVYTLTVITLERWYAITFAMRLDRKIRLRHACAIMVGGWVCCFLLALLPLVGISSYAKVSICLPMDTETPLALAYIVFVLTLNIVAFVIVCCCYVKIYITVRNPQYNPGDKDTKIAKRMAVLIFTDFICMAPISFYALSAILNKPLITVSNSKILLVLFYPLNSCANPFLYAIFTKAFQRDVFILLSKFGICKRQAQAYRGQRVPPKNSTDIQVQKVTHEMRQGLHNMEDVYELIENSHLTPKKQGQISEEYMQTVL

CSc1ccc(C(=O)c2[nH]c(=O)[nH]c2C)cc1
inactive: [1] | [2] | [3] | [4] | [5] | [6] | [7] | [8] | [9] | [10] | [11] | [12] | [13] | [14]

CSc1ccc(/C=C2/C(C)=C(CC(=O)O)c3cc(F)ccc32)cc1
active: [12] 10.6 µM
inactive: [1] | [2] | [3] | [4] | [6] | [7] | [9] | [10] | [11] | [15] | [16] | [14] | [17]

CC(=O)SC[C@@H](Cc1ccccc1)C(=O)NCC(=O)OCc1ccccc1
inactive: [1] | [2] | [3] | [4] | [5] | [6] | [7] | [8] | [9] | [10] | [18] | [19] | [12] | [13] | [16] | [14]
active: [17] 23.7 µM

Cc1cccc(N(C)C(=S)Oc2ccc3c(c2)C2CCC3C2)c1 (stereo unspecified)
inactive: [1] | [2] | [3] | [5] | [6] | [7] | [8] | [9] | [10] | [18] | [19] | [11] | [12] | [13] | [14]

OC1(c2ccc(Cl)c(C(F)(F)F)c2)CCN(CCCC(c2ccc(F)cc2)c2ccc(F)cc2)CC1
active: [1] 33.5 µM | [2] 13.3 µM | [3] 26.6 µM | [7] 13.3 µM | [10] 13.3 µM | [11] 18.8 µM | [12] 10.6 µM | [13] 10.6 µM
inactive: [4] | [5] | [9] | [16] | [14] | [17]

N/C(=N\N=C\c1ccc(Cl)cc1)N/N=C/c1ccc(Cl)cc1
inactive: [1] | [2] | [3] | [4] | [5] | [6] | [7] | [8] | [9] | [18] | [14]
active: [11] 29.8 µM | [12] 29.8 µM

CCCCCCCC(=O)[O-].CCCCCCCC(=O)[O-].[Zn+2]
inactive: [1] | [2] | [3] | [5] | [6] | [7] | [8] | [9] | [10] | [18] | [19] | [12] | [13] | [16]

ON=C1CCCC1
active: [20] 63.3 µM | [12] 35.6 µM
inactive: [1] | [2] | [6] | [7] | [9] | [10] | [19] | [11] | [15] | [13] | [16] | [14] | [17]

CCCCCCC[N+](CC)(CC)CCCCc1ccc(Cl)cc1
active: [1] 26.6 µM | [2] 6.68 µM | [3] 11.9 µM | [10] 0.168 µM | [11] 5.96 µM | [12] 9.44 µM
inactive: [4] | [5] | [6] | [7] | [8] | [9] | [18] | [16] | [14]

CCCCN(CCCC)c1ccc(C(=O)c2ccccc2C(=O)O)c(O)c1
active: [12] 15.5 µM
inactive: [1] | [2] | [20] | [5] | [7] | [8] | [9] | [10] | [11] | [15] | [14] | [17]

Cc1cccc(CN2CCN(C(c3ccccc3)c3ccc(Cl)cc3)CC2)c1 (stereo unspecified)
inactive: [1] | [2] | [3] | [4] | [5] | [6] | [7] | [8] | [9] | [10] | [18] | [11] | [12] | [13] | [16] | [14]

Oc1c(Cl)cc(Cl)c2cccnc12
active: [3] 18.8 µM | [7] 4.22 µM | [12] 4.73 µM | [13] 11.9 µM
inactive: [1] | [2] | [4] | [5] | [6] | [9] | [16] | [14] | [17]

O=c1[nH]cnc2nc[nH]c12
inactive: [1] | [2] | [3] | [4] | [6] | [7] | [8] | [9] | [10] | [11] | [12] | [13] | [16] | [14] | [17]

OCc1c[nH]c2ccccc12
inactive: [1] | [2] | [4] | [5] | [6] | [7] | [9] | [15] | [13] | [14] | [17]
active: [20] 17.2 µM | [10] 30.6 µM
